Bioassay records deposited in PubChem BioAssay by Broad Institute.
C diff growth = C. difficile growth inhibitors, primary screen, HTS; Clostridium difficile clinical isolate growth, OD600, 24 h; active compounds read low; growth activity, negative = inhibition, % at 16 µg/mL (by protocol); actives 0.25% (n = 86,000); AID 1259249, 2017;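 active = mean growth activity at or below -80% and every replicate also at or below -80%; inconclusive = mean at or below -80% but some replicate above -80%; inactive = mean growth activity above -80%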;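 note: 0% = DMSO wells and -100% = levofloxacin 16 µg/mL wells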
T cruzi growth-1 = T. cruzi intracellular proliferation inhibitors, primary screen, cell-based, beta-gal Tulahuen parasites, NIH3T3 host, luminescence; T. cruzi beta-gal in NIH3T3, GalScreen luminescence, 90 h; inhibition, % at 8.34 µM; actives 5.9% (n = 77,000); AID 624255, 2012;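 active = mean inhibition above about 93%, with at least 55% of replicates each passing it, limit read from the data, passing the limit was not always enough; inconclusive = only one of those two conditions holds; inactive = neither condition holds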
Pf Dd2 growth = P. falciparum Dd2 growth inhibitors, primary screen, SYBR Green fluorescence, single dose replicates; 72 h; active compounds read low; activity change, % at 10 µM; actives 2.3% (n = 94,000); AID 1159554, 2015; in the data active = activity change below about -80%; inconclusive = no clear call, values can overlap the other calls
T cruzi growth-2 = T. cruzi intracellular proliferation inhibitors, confirmation, cell-based, NIH3T3 host, beta-gal parasite, luminescence, cherry-pick. shares compounds with T cruzi growth-1. T. cruzi beta-gal in NIH3T3, GalScreen luminescence, 90 h. inhibition, % at 8.35 µM. actives 72% (n = 5,600);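 active = mean replicate inhibition above about 95% and at least 55% of replicates individually reaching it, limit read from the data; inconclusive = only one of the two criteria is met; inactive = neither criterion is met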
T cruzi growth-3 = inhibitors of intracellular T. cruzi replication, confirmation, NIH3T3 host cells, beta-gal parasites, cherry-pick, set 2. T. cruzi beta-gal in NIH3T3, GalScreen luminescence, 90 h. shares compounds with T cruzi growth-1. inhibition, % at 2.09 µM. actives 21% (n = 5,600);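 active = mean inhibition above about 95%, with at least 55% of replicates also reaching it, limit read from the data; inconclusive = meets just one of the two conditions; inactive = meets neither condition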;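 note: plate controls were neutral control median for no effect and positive control median for full effect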
3T3 cytotox = cytotoxicity in mouse NIH/3T3 fibroblasts, confirmation, cytotoxicity control for T. cruzi proliferation inhibitor project, cell-based, cherry-pick, single point. shares compounds with T cruzi growth-1. NIH/3T3 viability, CellTiter-Glo ATP luminescence, 90 h. cytotoxicity (signal decrease), % at 8.35 µM. actives 14% (n = 5,600). AID 651742, 2012;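 active = mean signal decrease across replicates above about 35% based on untreated-well scatter, with enough replicates individually passing, limit read from the data; inconclusive = no rule stated though some were filed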;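 note: 0% = median of neutral control wells and 100% = median of positive control wells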
NIH3T3 tox 2 = NIH/3T3 fibroblast cytotoxicity, confirmation, cytotoxicity control, cell-based, cherry-pick, single point, set 2 | shares compounds with T cruzi growth-1 | NIH/3T3 viability, CellTiter-Glo ATP luminescence, 90 h | inhibition, % at 24.9 µM | actives 56% (n = 5,600);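 active = mean loss of cell viability signal at or above a set limit, and enough replicates individually reaching it; inconclusive = meets only the mean limit or only the replicate share; inactive = meets neither condition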;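 note: 0% = median of neutral control wells and 100% = median of positive control wells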
Starred values were filed as active, the others as inactive; ? = inconclusive; / = not tested or not shown. A selection: hits, their analogues and other compounds. The true share with any hit is near 6.7%.

SMILES | C diff growth | T cruzi growth-1 | Pf Dd2 growth | T cruzi growth-2 | T cruzi growth-3 | 3T3 cytotox | NIH3T3 tox 2
O=C(Cc1cccnc1)N1CC2(C1)[C@@H](c1ccccc1)[C@@H](CO)N2C(=O)C1CCCCC1 | -4 | / | 3 | / | / | / | /
CCCC#Cc1ccc([C@H]2[C@@H](C#N)N(C(=O)C3CCCC3)[C@H]2CO)cc1 | -2 | 98* | -54 | 90 | 106* | 1 | 43*
CCCC#Cc1ccc2c(c1)O[C@H](CN(C)Cc1cccnc1)[C@@H](C)CN([C@H](C)CO)S2(=O)=O | 6 | 123* | -22 | 106* | 104* | 32 | 92*
OC[C@H]1[C@@H](c2ccc(C#Cc3ccccc3F)cc2)[C@H]2CN(Cc3cncnc3)CCCCN21 | -7 | 30 | -10 | / | / | / | /
CCCC#Cc1ccc2c(c1)O[C@@H](CN(C)C(=O)C1CCC1)[C@@H](C)CN([C@@H](C)CO)S2(=O)=O | -1 | 105* | -29 | 110* | 42 | -22 | -37
CN(C)C(=O)c1cccc(-c2cccc(-c3nc(C(=O)N4CCOCC4)cc4c3[C@@H](CCO)N([S@](=O)C(C)(C)C)C4)c2)c1 | / | 12 | -1 | / | / | / | /
C[C@@H]1CN([C@H](C)CO)S(=O)(=O)c2ccc(-c3cccc(C#N)c3)cc2O[C@H]1CN(C)C(=O)c1ccc(F)cc1 | -4 | 78 | -48 | / | / | / | /
COc1ccc(NC(=O)N(C)C[C@H]2OCCCC[C@H](C)Oc3ccc(N(C)C)cc3C(=O)N([C@H](C)CO)C[C@@H]2C)cc1 | 0 | 100* | -33 | 60 | 7 | 4 | -8
CCC(=O)N[C@H]1CC[C@@H](CCNS(=O)(=O)c2ccc(Cl)cc2)O[C@H]1CO | 0 | / | -6 | / | / | / | /
CCS(=O)(=O)Nc1ccc2c(c1)C(=O)N(C)C[C@@H](OC)[C@H](C)CN(Cc1nccs1)[C@H](C)CO2 | / | -25 | 14 | / | / | / | /
CC(C)NC(=O)N(C)C[C@H]1Oc2ncc(C#CCC3CCCC3)cc2C(=O)N([C@@H](C)CO)C[C@H]1C | 3 | 35 | / | / | / | / | /
Cc1ccc(S(=O)(=O)N(C)C[C@@H]2OCCCC[C@H](C)Oc3ccc(NC(=O)Nc4ccccc4)cc3C(=O)N([C@H](C)CO)C[C@@H]2C)cc1 | -1 | 106* | ? | 106* | 72 | 2 | 0
N#Cc1ccc(-c2ccc3c(c2)[C@@H]2[C@@H](CCN2C(=O)c2ccncc2)[C@H](CO)N3)cc1 | -7 | 77 | -11 | / | / | / | /
C[C@@H]1CN([C@@H](C)CO)C(=O)c2cc(N(C)C)ccc2O[C@@H](C)CCCCO[C@H]1CN(C)Cc1ccc(C(F)(F)F)cc1 | 28 | 119* | -48 | 110* | 108* | 4 | 87*
CC(C)CC#Cc1ccc2c(c1)O[C@@H](CN(C)C(=O)c1cccc(F)c1)[C@H](C)CN([C@@H](C)CO)S2(=O)=O | -4 | 124* | -59 | 103* | 110* | 62* | 105*
Cc1noc(C)c1S(=O)(=O)Nc1cccc2c1O[C@H](CN(C)Cc1ccc(Oc3ccccc3)cc1)[C@H](C)CN([C@@H](C)CO)C2=O | -3 | 0 | -55 | / | / | / | /
CCC(=O)NC[C@H]1[C@H](c2ccc(-c3ccccc3)cc2)[C@H](CO)N1C(=O)C1CC1 | -4 | 74 | 4 | / | / | / | /
C[C@@H]1CCCCO[C@@H](CN(C)C(=O)C2CCCCC2)[C@H](C)CN([C@H](C)CO)C(=O)c2cc(NC(=O)Nc3cccc4ccccc34)ccc2O1 | -5 | ? | -41 | 110* | 105* | -40 | -22
C[C@H]1CN([C@@H](C)CO)C(=O)c2cccc(NC(=O)Nc3ccc(F)cc3)c2O[C@H]1CN(C)Cc1ccc(C(F)(F)F)cc1 | 3 | 55 | -15 | / | / | / | /
C[C@H]1CCCCO[C@H](CN(C)Cc2ccncc2)[C@@H](C)CN([C@@H](C)CO)C(=O)c2cc(NS(=O)(=O)c3cccs3)ccc2O1 | -2 | 11 | 6 | / | / | / | /
COc1ccc(NC(=O)N(C)C[C@@H]2Oc3c(NC(=O)Nc4ccc(C(F)(F)F)cc4)cccc3C(=O)N([C@@H](C)CO)C[C@H]2C)cc1 | / | -60 | 11 | / | / | / | /
OC[C@H]1[C@H](c2ccc(-c3ccc(F)cc3)cc2)[C@@H]2CN(Cc3cccnc3)CCCCN12 | -2 | 110* | -66 | 114* | 91 | 17 | 103*
